These sequences were tested against MYCBPAP (assay: pooled miR-30 sensor sort-seq; sequence = guide strand). Conditions: shRNA.
Note: reference of the scale not given here.

Sequence | sensor-assay potency score (higher = more potent)
TAGATCAGAAACAGACTCCGAT | 0.675
TTCCAAAGAAAACCTGTCCTGA | -0.596
TATGACTTTCTTGTCATCCTTT | 0.0986
TGCAATTCTCTTAAAATCCTGG | -0.695
TTGTGCTTCTTGCTGTTGGGAC | -0.31
TTTTGTCTTGGTCATGACCAGA | -1.08
TTGTAGGACATTGCTAACAGGT | -0.808

Each sequence was assayed against MYCL1 in the same assay as above. Conditions: shRNA.

Sequence | sensor-assay potency score (higher = more potent)
TTGCTTAGGATCACTACTTTGG | -0.448
ATAGTCGTAGAAATAGTGCTGG | 0.222
TCAATTTCTTCATTCTCCGAGT | 0.102
TCATTCTCCGAGTCGCTTGGGC | -0.392
TCTTTTCTGCAACTGCTGCTGC | 0.0557
TTTCTCTGTAGCCATCCTCTTC | -0.97
TAGTCGTAGAAATAGTGCTGGT | -0.671
AATTCTTTTCTGCAACTGCTGC | -0.74
ATCAATTTCTTCATTCTCCGAG | 0.219
TTAGGATCACTACTTTGGGGGC | -0.971
TTCTTTTCTGCAACTGCTGCTG | -0.121
TTCTTCCAGATGTCCTCGCTGG | -0.137

Each sequence was assayed against MYH14 in the same assay as above. Conditions: shRNA.

Sequence | sensor-assay potency score (higher = more potent)
TTGAGGCGCAGAACCAGCCAGC | -0.999
TCATCTGCCATCTCATCCCGGT | -0.0949
TTGTCATTCTTCACTGTCTTGG | -0.287
TTGTAGTCGACCTTGCCCGCGT | -0.308
TTCCTCTGCCTCCTCGTCGGAT | -1.06
TTGGTGTTTTCCGTCTTCCCAG | -1.05
TGTCAGGATCTCGTATCGCTGC | -0.48
TTTCCGTCTTCCCAGCTCCAGA | -1.5
TTCACCTTGGTAAACAGCCGCC | -0.755
TAGTGGAGAACACTGAAGTCGG | -0.73
TCTGGTCTCTTGCTCTAGCTGC | -0.396
TAGAGCTGTCCCACTGTCCGGA | 0.0775

These sequences were tested against MYL4 in the same assay as above. Conditions: shRNA.

Sequence | sensor-assay potency score (higher = more potent)
TGAACTCTTCAATCTGGTCGGC | 0.0317
TAGGTGATCTTCATCTCTCCAG | -0.392
ATCTTCATCTCTCCAGTCGGGG | -0.885
TTGAACTCTTCAATCTGGTCGG | 0.391
TTTATTAACAGGGAGGGCCTGT | -0.299
TCTTTGAACTCTTCAATCTGGT | -0.00801
TCTTCATCTCTCCAGTCGGGGT | -1.55
TCTATCTTTACACTCTTGGGGT | 0.0138
TCGGCAGTGAAGTCTATCTTTA | -1.13
